The values below come from PubChem BioAssay (Tox21).

“And” between values parts separate entries of the source, which are not always exact repeats. Identical values can stand only once. Inconclusive results are not listed. A call without a number means that no potency is given here. The source made the active and inactive calls. Unless noted, the call rests on the fitted dose curve.
Potency means the concentration at half of the fitted maximal effect.

Tested on in one assay: not listed separately
Nature of the assay: qHTS assay to identify small molecule antagonists of the sonic hedgehog signaling (Shh) pathway (AID 1259369). Further: nearly all actives have a fitted effect of over 45% in size. Particulars: NIH/3T3 Gli1-Luc reporter, Shh antagonist, luminescence 24 h; series mostly up to 92.4 µM. Summed up: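 Inhibition of Shh signalling is measured as reduced Gli1-response-element firefly luciferase output in an NIH/3T3-derived stable reporter clone stimulated with conditioned medium for 24hr.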
In general terms: In qHTS, concentration-response curves come from the screen itself.
With `ClC(Cl)C(Cl)(Cl)Cl`, the Potency entry was “inactive”.
As to `Cc1ccc([N+](=O)[O-])[c]2c1[O][Hg]2`, the Potency was 0.266 µM (active).
As for `Clc1ccc(C2(Cn3cncn3)OCCO2)c(Cl)c1`, the Potency result was “inactive”.
Regarding `CCCCCCCCCCCCCCn1cc[n+](C)c1`, the Potency was 122 nM (active) and 42.8 nM (active).
The same measure, in the same setting: in the case of `S=C=NCCc1ccccc1` it was “inactive”; in that of `CC(C)N(C(=O)SC/C(Cl)=C/Cl)C(C)C`, “inactive”; in that of `Brc1cccc(-c2ccccc2)c1`, “inactive”.
On to `CCN(CC)CCc1c[nH]c2ccccc12`, for which the Potency was 50.9 µM (active).
Turning to `CCC1COC(Cn2cncn2)(c2ccc(Cl)cc2Cl)O1` (stereo not drawn), the Potency was 54.5 µM (active).
Turning to `Cc1cnc2c(C(=O)O)c(Cl)ccc2c1`, the Potency result is “inactive”.
Still for that read-out and setting: in the case of `CCC(C)c1cccc(C(C)CC)c1O` (stereo not drawn) it was “inactive”.
On the same count and under the same terms, in the case of `CCCCc1ccccc1` it was “inactive”; in that of `CC(Cc1ccc(OCC(=O)O)cc1)NCC(O)c1csc(C(F)(F)F)n1` (stereo not drawn), “inactive”; in that of `CCC[CH2][Sn]([CH2]CCC)([CH2]CCC)[O][Sn]([CH2]CCC)([CH2]CCC)[CH2]CCC`, 0.212 µM (active).
The same measure, in the same setting: in the case of `COc1ccc2c(c1OC)C(=O)O[C@@H]2[C@H]1c2cc3c(cc2CCN1C)OCO3` it was “inactive”; in that of `C=CCOC(=O)c1ccccc1N`, “inactive”; in that of `NC(=O)C(Cl)Cl`, “inactive”.
As to `CC1(C)[C@H](/C=C2\CCSC2=O)[C@@H]1C(=O)OCc1coc(Cc2ccccc2)c1`, the Potency is 12.2 µM (active).
Take `C[C@]12CC[C@H]3[C@@H](CCC4=CC(=O)CC[C@@H]43)[C@@H]1CC[C@@H]2OC(=O)CCc1ccco1`: the Potency entry is “inactive”.
Still for that read-out and setting: as for `O=[N+]([O-])c1ccc(CCl)cc1`, the entry is “inactive”; as for `COc1cnc(OC)n2nc(NS(=O)(=O)c3c(OCC(F)F)cccc3C(F)(F)F)nc12`, “inactive”.
Turning to `CCNc1nc(NC(C)C(C)C)nc(SC)n1` (stereo not drawn), the Potency is 4.86 µM (active).
Take `Nc1ccccc1-c1ccccc1`: the Potency entry was “inactive”.
On the same count and under the same terms, in the case of `CN1[C@@H]2CC[C@H]1CC(O)C2` (stereo partly drawn) it was “inactive”; in that of `COC(=O)/C=C(\C)OP(=O)(OC)OC`, “inactive”; in that of `CC(C)[C@@H](Nc1ccc(C(F)(F)F)cc1Cl)C(=O)OC(C#N)c1cccc(Oc2ccccc2)c1` (stereo partly drawn), “inactive”.
Take `CN(C)c1ccc(N)cc1`: the Potency is 13.4 µM (active).
`O=C(Cl)c1ccccc1F`: the Potency result was “inactive”.
Consider `CN/C(=N\[N+](=O)[O-])NCc1cnc(Cl)s1`, for which the Potency result was “inactive”.
With `CC(C)C(Br)C(=O)NC(N)=O` (stereo not drawn), the Potency result was “inactive”.
On the same count and under the same terms, in the case of `CC(C)=CC1C(C(=O)OC(C#N)c2cccc(Oc3ccccc3)c2)C1(C)C` (stereo not drawn) it was “inactive”; in that of `O=[N+]([O-])c1ccccc1-c1ccccc1`, “inactive”.
The same measure, in the same setting: in the case of `COC(=O)c1ccccc1S(=O)(=O)NC(=O)Nc1nc(C)nc(OC)n1` it was “inactive”; in that of `CNC(=O)/C=C(\C)OP(=O)(OC)OC`, “inactive”.
On the same count and under the same terms, as for `C#CCC1=C(C)C(OC(=O)C2C(C=C(C)C)C2(C)C)CC1=O` (stereo not drawn), the entry is “inactive”.
As to `COCCC#N`, the Potency result is “inactive”.
The same measure, in the same setting: in the case of `O=S(=O)(O)F` it was “inactive”.
Take `Cc1c([N+](=O)[O-])cc2c(c1[N+](=O)[O-])C(C)(C)CC2(C)C`: the Potency result is “inactive”.
On the same count and under the same terms, in the case of `Cc1cccc(Cc2cnc[nH]2)c1C` it was “inactive”.

The target of the next assay is Estrogen receptor beta (Homo sapiens) (UniProt Q92731). As to the kind of experiment: qHTS assay to identify small molecule agonists of the estrogen receptor beta (ER-beta) signaling pathway (AID 1259377; active means well fitted activation curve with a large enough effect in the signal ratio in the repeat runs, not every such curve was filed as active; the % refers to the signal ratio). Particulars: ER-beta-UAS-bla HEK293T, beta-lactamase FRET ratio, 16 h; series mostly up to 92.4 µM. The procedure, abridged: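 A UAS-controlled beta-lactamase reporter in ER-beta-UAS-bla HEK293T cells reports receptor activation. Compounds act for 16 hr at 37C in 2% charcoal-stripped serum, and a FRET substrate is read by fluorescence after 2 hours.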
Chain of Estrogen receptor beta (Homo sapiens) (Q92731 whole entry, looked up): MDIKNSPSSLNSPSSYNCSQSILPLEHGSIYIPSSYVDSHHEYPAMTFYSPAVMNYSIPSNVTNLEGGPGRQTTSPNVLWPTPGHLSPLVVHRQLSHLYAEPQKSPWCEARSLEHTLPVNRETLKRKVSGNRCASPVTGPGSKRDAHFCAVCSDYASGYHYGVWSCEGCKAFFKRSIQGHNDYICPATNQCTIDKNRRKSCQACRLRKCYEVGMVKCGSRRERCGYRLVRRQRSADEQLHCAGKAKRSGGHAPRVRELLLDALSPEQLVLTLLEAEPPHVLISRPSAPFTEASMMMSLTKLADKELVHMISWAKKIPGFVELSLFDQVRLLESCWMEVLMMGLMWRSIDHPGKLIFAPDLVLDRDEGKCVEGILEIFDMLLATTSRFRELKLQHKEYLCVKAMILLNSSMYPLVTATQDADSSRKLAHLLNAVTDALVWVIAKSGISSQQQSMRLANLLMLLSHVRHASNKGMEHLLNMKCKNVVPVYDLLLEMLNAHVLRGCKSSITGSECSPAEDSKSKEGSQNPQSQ
As for `ClC(Cl)C(Cl)(Cl)Cl`, the Potency entry is “inactive”.
Still for that read-out and setting: as for `Cc1ccc([N+](=O)[O-])[c]2c1[O][Hg]2`, the entry is “inactive”; as for `Clc1ccc(C2(Cn3cncn3)OCCO2)c(Cl)c1`, “inactive”.
As to `CCCCCCCCCCCCCCn1cc[n+](C)c1`, the Potency entry was “inactive”.
Still for that read-out and setting: as for `S=C=NCCc1ccccc1`, the entry is “inactive”; as for `CC(C)N(C(=O)SC/C(Cl)=C/Cl)C(C)C`, “inactive”; as for `Brc1cccc(-c2ccccc2)c1`, “inactive”.
As for `CCN(CC)CCc1c[nH]c2ccccc12`, the Potency entry is “inactive”.
Same read-out and setting: in the case of `CCC1COC(Cn2cncn2)(c2ccc(Cl)cc2Cl)O1` (stereo not drawn) it was “inactive”; in that of `Cc1cnc2c(C(=O)O)c(Cl)ccc2c1`, “inactive”; in that of `CCC(C)c1cccc(C(C)CC)c1O` (stereo not drawn), “inactive”.
In the case of `CCCCc1ccccc1`, the Potency entry was “inactive”.
Still for that read-out and setting: as for `CC(Cc1ccc(OCC(=O)O)cc1)NCC(O)c1csc(C(F)(F)F)n1` (stereo not drawn), the entry is “inactive”.
Consider `CCC[CH2][Sn]([CH2]CCC)([CH2]CCC)[O][Sn]([CH2]CCC)([CH2]CCC)[CH2]CCC`, for which the activation is -9.06% [at 8.39 µM] (inactive).
Turning to `COc1ccc2c(c1OC)C(=O)O[C@@H]2[C@H]1c2cc3c(cc2CCN1C)OCO3`, the Potency entry is “inactive”.
For the molecule `C=CCOC(=O)c1ccccc1N`, the Potency result is “inactive”.
Same read-out and setting: in the case of `NC(=O)C(Cl)Cl` it was “inactive”; in that of `CC1(C)[C@H](/C=C2\CCSC2=O)[C@@H]1C(=O)OCc1coc(Cc2ccccc2)c1`, “inactive”.
`C[C@]12CC[C@H]3[C@@H](CCC4=CC(=O)CC[C@@H]43)[C@@H]1CC[C@@H]2OC(=O)CCc1ccco1`: the Potency is 2.66 µM (active).
The same measure, in the same setting: as for `O=[N+]([O-])c1ccc(CCl)cc1`, the entry is “inactive”.
Same read-out and setting: as for `COc1cnc(OC)n2nc(NS(=O)(=O)c3c(OCC(F)F)cccc3C(F)(F)F)nc12`, the entry is “inactive”.
Same read-out and setting: in the case of `CCNc1nc(NC(C)C(C)C)nc(SC)n1` (stereo not drawn) it was “inactive”.
Take `Nc1ccccc1-c1ccccc1`: the Potency entry is “inactive”.
For the molecule `CN1[C@@H]2CC[C@H]1CC(O)C2` (stereo partly drawn), the Potency entry is “inactive”.
On the same count and under the same terms, in the case of `COC(=O)/C=C(\C)OP(=O)(OC)OC` it was “inactive”.
Turning to `CC(C)[C@@H](Nc1ccc(C(F)(F)F)cc1Cl)C(=O)OC(C#N)c1cccc(Oc2ccccc2)c1` (stereo partly drawn), the Potency result was “inactive”.
Same read-out and setting: in the case of `CN(C)c1ccc(N)cc1` it was “inactive”; in that of `O=C(Cl)c1ccccc1F`, “inactive”.
For the molecule `CN/C(=N\[N+](=O)[O-])NCc1cnc(Cl)s1`, the Potency result is “inactive”.
Same read-out and setting: as for `CC(C)C(Br)C(=O)NC(N)=O` (stereo not drawn), the entry is “inactive”; as for `CC(C)=CC1C(C(=O)OC(C#N)c2cccc(Oc3ccccc3)c2)C1(C)C` (stereo not drawn), “inactive”.
As for `O=[N+]([O-])c1ccccc1-c1ccccc1`, the Potency entry is “inactive”.
`COC(=O)c1ccccc1S(=O)(=O)NC(=O)Nc1nc(C)nc(OC)n1`: the Potency result was “inactive”.
In the case of `CNC(=O)/C=C(\C)OP(=O)(OC)OC`, the Potency result was “inactive”.
The same measure, in the same setting: in the case of `C#CCC1=C(C)C(OC(=O)C2C(C=C(C)C)C2(C)C)CC1=O` (stereo not drawn) it was “inactive”; in that of `COCCC#N`, “inactive”; in that of `O=S(=O)(O)F`, “inactive”.
Take `Cc1c([N+](=O)[O-])cc2c(c1[N+](=O)[O-])C(C)(C)CC2(C)C`: the Potency entry was “inactive”.
Same read-out and setting: in the case of `Cc1cccc(Cc2cnc[nH]2)c1C` it was “inactive”.
